Source: PubChem BioAssay (EPA / NIEHS)
The source made the active and inactive calls. Rule for the calls: active = hit-call score of the fitted dose curve at least 0.9, where 1 is the maximum; inactive = score below 0.9.

Tests used:
[1] = biological target: CCAAT/enhancer-binding protein beta (Homo sapiens) (UniProt P17676); experiment: ATG_C_EBP_CIS: Attagene CIS-FACTORIAL HepG2 Assay for human CCAAT/Enhancer Binding Protein (C/EBP) beta (AID 2282927); conditions: HepG2 Attagene cis-factorial transcription factor reporter; actives raise or lower the signal
CCAAT/enhancer-binding protein beta (Homo sapiens), sequence (P17676 whole entry, looked up, the tested form may be a part): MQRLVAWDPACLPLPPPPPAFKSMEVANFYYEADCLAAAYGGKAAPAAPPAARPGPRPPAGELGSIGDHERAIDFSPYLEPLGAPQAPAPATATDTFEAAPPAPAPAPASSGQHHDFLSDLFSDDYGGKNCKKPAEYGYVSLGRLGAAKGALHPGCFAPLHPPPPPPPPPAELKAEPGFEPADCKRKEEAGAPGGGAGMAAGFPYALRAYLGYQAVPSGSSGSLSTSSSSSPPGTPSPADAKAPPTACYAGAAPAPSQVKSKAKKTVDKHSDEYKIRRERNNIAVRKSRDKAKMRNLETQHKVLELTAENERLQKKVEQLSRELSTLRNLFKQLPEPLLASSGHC
Summary of the method: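 Chemical-treated HepG2 cells (24 h) bearing cis-regulated reporter constructs were processed for total RNA, then reverse transcription, PCR amplification, fluorescent primer extension and fragment analysis; gain- and loss-of-signal were fitted against DMSO.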

[2] = ATG_CMV_CIS: Attagene CIS-FACTORIAL HepG2 Assay for human CMV (Internal Marker) (AID 2282928); conditions: HepG2 CMV promoter reporter, transcription factor profiling; actives raise or lower the signal;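 note: endpoint acts as a background internal control marker rather than a target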
Summary of the method: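 Fluorescence intensity of RT-PCR-derived reporter fragments, resolved by capillary electrophoresis, gives the signal. HepG2 liver cells bearing transfected cis-element reporters were treated 24 h; activity in either direction was fit relative to DMSO-treated controls.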

[3] = ATG_AP_1_CIS: Attagene CIS-FACTORIAL HepG2 Assay for human Activator Protein 1 (AP-1) (AID 2282931); conditions: HepG2 Attagene cis-factorial AP-1 reporter mRNA; actives raise or lower the signal
Summary of the method: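 HepG2 cells transiently transfected with cis-element-driven reporter transcription units, dosed for 24 hours. Reporter mRNA measured by RT-PCR, 6-FAM labelling, HpaI digestion and capillary electrophoresis. Bidirectional fitting against DMSO baseline.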

[4] = ATG_AP_2_CIS: Attagene CIS-FACTORIAL HepG2 Assay for human Activator Protein 2 (AP-2) (AID 2282932); conditions: HepG2 AP-2 cis-reporter, Attagene transcription factor profiling; actives raise or lower the signal
Summary of the method: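 Cells (HepG2) transfected with promoter-driven reporter constructs, treated 24 h. Total RNA reverse-transcribed, reporter cDNA PCR-amplified, FAM-labelled by primer extension, digested, resolved by capillary electrophoresis. Activity fitted both directions versus DMSO.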

[5] = ATG_BRE_CIS: Attagene CIS-FACTORIAL HepG2 Assay for human Bone Morphogenetic Protein (BMP) Response Element (BRE) (AID 2282933); conditions: HepG2 BMP response element reporter, Attagene transcription factor profiling; actives raise or lower the signal
Summary of the method: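 Endogenous transcription factor activity at a BMP response element was monitored in transfected HepG2 cells 24 h after dosing. Fluorescent RT-PCR products were resolved by capillary electrophoresis, and activity was fitted in both directions versus DMSO.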

[6] = ATG_E_Box_CIS: Attagene CIS-FACTORIAL HepG2 Assay for human Enhancer Box (E-box) (AID 2282936); conditions: HepG2 E-box cis-reporter transcription, actives raise or lower the signal
Summary of the method: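 Endogenous transcription factor activity was sensed in human HepG2 liver cells through transfected cis-promoter reporter units. After 24 h of dosing, total RNA was reverse-transcribed and reporter cDNA resolved by capillary electrophoresis.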

[7] = ATG_M_61_CIS: Attagene CIS-FACTORIAL HepG2 Assay for M61 Transcription Factor (Internal Marker) (AID 2282937); conditions: HepG2 Attagene CIS-FACTORIAL M61 internal marker reporter; actives raise or lower the signal
Summary of the method: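 HepG2 cells transiently transfected with multiplexed cis-promoter reporter units reporting endogenous transcription factor activity, measured 24 h after dosing. Reporter mRNA quantified by RT-PCR and capillary electrophoresis; bidirectional fit against DMSO baseline.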

[8] = ATG_EGR_CIS: Attagene CIS-FACTORIAL HepG2 Assay for human Early Growth Response 1 (EGR1) (AID 2282938); conditions: HepG2 Attagene CIS-FACTORIAL EGR reporter mRNA; actives raise or lower the signal
Summary of the method: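 HepG2 cells transiently transfected with cis-element-driven multiplexed reporter units, dosed for 24 h. EGR1-element reporter mRNA quantified by RT-PCR, 6-FAM labelling, HpaI digestion and capillary electrophoresis; bidirectional fit versus DMSO.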

[9] = ATG_Ets_CIS: Attagene CIS-FACTORIAL HepG2 Assay for human Erythroblast Transformation Specific (ETS) (AID 2282941); conditions: HepG2 ETS cis-reporter transcription, actives raise or lower the signal
Summary of the method: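 Multiplexed reporter transcript profiling: HepG2, 24 h treatment, total RNA to cDNA, PCR, 6-FAM labelling, HpaI cut, capillary electrophoresis. Gain- or loss-of-signal fitted against DMSO.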

[10] = ATG_FoxO_CIS: Attagene CIS-FACTORIAL HepG2 Assay for human Forkhead box O (FoxO) (AID 2282943); conditions: HepG2 Attagene cis-reporter, FoxO element, mRNA; actives raise or lower the signal
Summary of the method: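 24 h chemical exposure, HepG2 with transient cis-MRTU transfection. RNA extraction, oligo(dT) RT, reporter-specific PCR, primer-extension labelling, HpaI digestion, CE fragment analysis; bidirectional fit, DMSO baseline.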

[11] = ATG_GATA_CIS: Attagene CIS-FACTORIAL HepG2 Assay for human GATA Binding Protein (AID 2282944); conditions: HepG2 GATA cis-element reporter, Attagene multiplex mRNA; actives raise or lower the signal
Summary of the method: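 Endogenous transcription factor activity was captured through cis-promoter-driven reporters in transfected HepG2 cells. After 24 h exposure, reporter transcripts were quantified by RT-PCR with fluorescent capillary electrophoresis, and responses fitted both directions against DMSO.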

[12] = ATG_ISRE_CIS: Attagene CIS-FACTORIAL HepG2 Assay for human Interferon Regulatory Factor 1 (IRF1) binding to an Interferon-Stimulated Response Element (ISRE) (AID 2282948); conditions: HepG2 ISRE cis-reporter (Attagene), mRNA transcription readout; actives raise or lower the signal
Summary of the method: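 Signal reflects induction or loss of ISRE-linked reporter mRNA in transiently transfected HepG2 cells after a 24 h treatment, detected by fluorescent RT-PCR fragments on capillary electrophoresis and normalised to DMSO.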

[13] = ATG_M_06_CIS: Attagene CIS-FACTORIAL HepG2 Assay for M06 Transcription Factor (Internal Marker) (AID 2282950); conditions: HepG2 Attagene CIS-FACTORIAL M06 internal marker reporter; actives raise or lower the signal
Summary of the method: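 Steps: transfect HepG2 with multiplexed cis-element reporter constructs; dose chemical 24 h; extract RNA with DNase treatment; reverse-transcribe, PCR-amplify, 6-FAM label, HpaI digest; separate fragments by capillary electrophoresis. Activity fitted both directions versus DMSO.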

[14] = ATG_MRE_CIS: Attagene CIS-FACTORIAL HepG2 Assay for human Metal Responsive Element (MRE) (AID 2282954); conditions: HepG2 MRE cis-reporter transcription, Attagene multiplex; actives raise or lower the signal
Summary of the method: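 Cells were transfected with cis-promoter reporter transcription units, then dosed for 24 h. RNA was reverse-transcribed, amplified, fluorescently labelled and resolved by capillary electrophoresis, and activity was fitted in both directions relative to DMSO.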

[15] = biological target: Paired box protein Pax-6 (Homo sapiens) (UniProt P26367); experiment: ATG_Pax6_CIS: Attagene CIS-FACTORIAL HepG2 Assay for human Paired Box 6 (PAX6) (AID 2282956); conditions: HepG2 CIS-FACTORIAL PAX6 reporter transcription, RNA readout; actives raise or lower the signal
Paired box protein Pax-6 (Homo sapiens), sequence (P26367 whole entry, looked up): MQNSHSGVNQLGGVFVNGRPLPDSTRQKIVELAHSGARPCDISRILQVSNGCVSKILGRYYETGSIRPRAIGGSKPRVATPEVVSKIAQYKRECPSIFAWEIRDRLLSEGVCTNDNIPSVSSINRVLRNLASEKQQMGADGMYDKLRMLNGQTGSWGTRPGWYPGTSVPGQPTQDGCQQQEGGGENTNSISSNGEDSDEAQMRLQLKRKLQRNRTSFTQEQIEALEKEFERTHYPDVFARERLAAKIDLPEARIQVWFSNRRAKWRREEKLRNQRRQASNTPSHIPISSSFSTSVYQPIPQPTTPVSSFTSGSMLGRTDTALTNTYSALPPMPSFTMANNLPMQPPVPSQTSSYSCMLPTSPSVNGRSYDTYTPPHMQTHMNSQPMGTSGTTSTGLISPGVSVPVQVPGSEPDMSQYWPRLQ
Summary of the method: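 Values derive from bidirectional curve fitting of reporter mRNA signal relative to DMSO. HepG2 cells bearing transfected cis-regulated MRTUs were exposed for 24 h; transcripts were read by RT-PCR and capillary electrophoresis.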

[16] = biological target: Transcription factor Sp1 (Homo sapiens) (UniProt P08047); experiment: ATG_Sp1_CIS: Attagene CIS-FACTORIAL HepG2 Assay for human Specificity Protein 1 (Sp1) (AID 2282961); conditions: HepG2 Sp1 cis-reporter transcription, actives raise or lower the signal
Transcription factor Sp1 (Homo sapiens), sequence (P08047 whole entry, looked up): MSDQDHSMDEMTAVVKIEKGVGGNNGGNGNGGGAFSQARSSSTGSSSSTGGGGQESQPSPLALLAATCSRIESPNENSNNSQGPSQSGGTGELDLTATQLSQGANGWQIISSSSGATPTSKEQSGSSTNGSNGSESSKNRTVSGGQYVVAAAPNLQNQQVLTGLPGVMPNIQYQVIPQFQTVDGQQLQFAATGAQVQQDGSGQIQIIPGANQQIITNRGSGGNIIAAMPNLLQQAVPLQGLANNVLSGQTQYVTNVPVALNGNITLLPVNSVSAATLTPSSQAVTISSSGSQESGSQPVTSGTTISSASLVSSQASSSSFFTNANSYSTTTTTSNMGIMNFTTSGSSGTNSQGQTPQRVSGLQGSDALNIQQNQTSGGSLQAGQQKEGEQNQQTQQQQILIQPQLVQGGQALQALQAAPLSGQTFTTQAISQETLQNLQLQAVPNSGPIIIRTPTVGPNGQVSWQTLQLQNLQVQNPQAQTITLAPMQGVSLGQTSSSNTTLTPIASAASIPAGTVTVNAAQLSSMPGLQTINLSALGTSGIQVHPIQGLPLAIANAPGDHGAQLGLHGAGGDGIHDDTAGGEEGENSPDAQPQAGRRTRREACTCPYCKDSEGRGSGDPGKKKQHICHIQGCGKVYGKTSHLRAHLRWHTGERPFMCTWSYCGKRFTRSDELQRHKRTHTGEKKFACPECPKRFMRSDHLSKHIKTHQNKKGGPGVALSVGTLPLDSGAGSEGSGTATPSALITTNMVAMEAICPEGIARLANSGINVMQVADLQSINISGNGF
Summary of the method: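 HepG2 cells transiently transfected with multiplexed cis-regulated reporter constructs, chemical exposure 24 h. Reporter mRNA quantified by RT-PCR with capillary electrophoresis; bidirectional fit relative to DMSO.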

[17] = ATG_SREBP_CIS: Attagene CIS-FACTORIAL HepG2 Assay for human Sterol Regulatory Element Binding (SREBP) (AID 2282962); conditions: HepG2 Attagene cis-factorial SREBP reporter, mRNA; actives raise or lower the signal
Summary of the method: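 Values derive from bidirectional curve fitting with DMSO as baseline. The underlying measurement is reporter mRNA from cis-element-regulated units in transiently transfected HepG2, quantified by RT-PCR and capillary electrophoresis after 24 h exposure.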

[18] = biological target: Signal transducer and activator of transcription 3 (Homo sapiens) (UniProt P40763); experiment: ATG_STAT3_CIS: Attagene CIS-FACTORIAL HepG2 Assay for human Signal Transducer and Activator of Transcription 3 (STAT3) (AID 2282963); conditions: HepG2, Attagene cis-factorial STAT3 reporter transcription; actives raise or lower the signal
Signal transducer and activator of transcription 3 (Homo sapiens), sequence (P40763 whole entry, looked up): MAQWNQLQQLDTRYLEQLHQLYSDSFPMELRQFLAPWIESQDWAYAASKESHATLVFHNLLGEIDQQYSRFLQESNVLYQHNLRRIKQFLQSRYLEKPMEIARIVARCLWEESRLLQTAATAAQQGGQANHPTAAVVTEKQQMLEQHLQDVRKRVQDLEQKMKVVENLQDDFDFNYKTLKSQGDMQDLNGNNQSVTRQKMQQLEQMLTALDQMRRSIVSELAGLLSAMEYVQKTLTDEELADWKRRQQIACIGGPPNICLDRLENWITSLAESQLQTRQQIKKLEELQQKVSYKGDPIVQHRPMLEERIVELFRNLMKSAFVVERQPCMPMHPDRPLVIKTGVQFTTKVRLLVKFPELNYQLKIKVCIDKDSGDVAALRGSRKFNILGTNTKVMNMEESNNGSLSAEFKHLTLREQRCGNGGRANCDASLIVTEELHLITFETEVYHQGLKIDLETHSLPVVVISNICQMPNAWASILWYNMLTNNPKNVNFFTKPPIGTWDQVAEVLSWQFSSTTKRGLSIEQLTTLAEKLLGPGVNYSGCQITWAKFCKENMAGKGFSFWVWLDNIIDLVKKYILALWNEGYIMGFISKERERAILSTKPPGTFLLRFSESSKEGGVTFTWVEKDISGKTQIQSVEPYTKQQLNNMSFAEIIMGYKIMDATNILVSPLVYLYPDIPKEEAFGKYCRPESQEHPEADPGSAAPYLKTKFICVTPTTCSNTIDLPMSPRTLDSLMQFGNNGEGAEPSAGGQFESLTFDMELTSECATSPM
Summary of the method: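 HepG2, MRTU-transfected, 24 h dosing. RNA → RT → PCR → FAM label → HpaI → CE. Bidirectional fit vs DMSO.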

[19] = ATG_TAL_CIS: Attagene CIS-FACTORIAL HepG2 Assay for human TAL Basal Promoter (AID 2282966); conditions: HepG2 Attagene cis-factorial TAL promoter reporter; actives raise or lower the signal;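 note: background control endpoint measuring basal TAL promoter reporter mRNA not a specific factor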
Summary of the method: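 Basal-promoter background-control endpoint from a multiplexed HepG2 reporter panel. Cells were exposed 24 h, then reporter mRNA was read by RT-PCR/CE fluorescence and fitted in both directions relative to DMSO.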

[20] = biological target: X-box-binding protein 1 (Homo sapiens) (UniProt P17861); experiment: ATG_Xbp1_CIS: Attagene CIS-FACTORIAL HepG2 Assay for human X-box Binding Protein 1 (XBP1) (AID 2282972); conditions: HepG2 XBP1 cis-element reporter, Attagene multiplex; actives raise or lower the signal
X-box-binding protein 1 (Homo sapiens), sequence (P17861 whole entry, looked up): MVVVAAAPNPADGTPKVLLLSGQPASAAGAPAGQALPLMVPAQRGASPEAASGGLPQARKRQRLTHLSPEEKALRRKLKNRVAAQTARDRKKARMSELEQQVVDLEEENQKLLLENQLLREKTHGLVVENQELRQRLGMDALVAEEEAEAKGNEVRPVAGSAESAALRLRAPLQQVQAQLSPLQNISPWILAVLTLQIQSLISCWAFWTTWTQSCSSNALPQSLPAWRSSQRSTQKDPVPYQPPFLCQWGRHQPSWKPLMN
Summary of the method: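 Human hepatoma HepG2, cis-element reporter system, 24 h treatment; mRNA quantified by RT-PCR/CE fluorescence; fit relative to DMSO.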

Structure (SMILES): Cc1cc(C)c(S(=O)(=O)O)cc1N=Nc1cc(S(=O)(=O)O)c2ccccc2c1O
- outcome [1]: inactive
- outcome [2]: inactive
- outcome [3]: inactive
- outcome [4]: inactive
- outcome [5]: inactive
- outcome [6]: inactive
- outcome [7]: inactive
- outcome [8]: inactive
- outcome [9]: inactive
- outcome [10]: inactive
- outcome [11]: inactive
- outcome [12]: inactive
- outcome [13]: inactive
- outcome [14]: inactive
- outcome [15]: inactive
- outcome [16]: inactive
- outcome [17]: inactive
- outcome [18]: inactive
- outcome [19]: inactive
- outcome [20]: inactive

Structure (SMILES): O=S(=O)(O)c1cccc2ccccc12
- outcome [1]: inactive
- outcome [2]: inactive
- outcome [3]: inactive
- outcome [4]: inactive
- outcome [5]: inactive
- outcome [6]: inactive
- outcome [7]: inactive
- outcome [8]: inactive
- outcome [9]: inactive
- outcome [10]: inactive
- outcome [11]: inactive
- outcome [12]: inactive
- outcome [13]: inactive
- outcome [14]: inactive
- outcome [15]: inactive
- outcome [16]: inactive
- outcome [17]: inactive
- outcome [18]: inactive
- outcome [19]: inactive
- outcome [20]: inactive

Structure (SMILES): CCCCCC1CCCC(=O)O1 (stereo not given)
- outcome [1]: inactive
- outcome [2]: inactive
- outcome [3]: inactive
- outcome [4]: inactive
- outcome [5]: inactive
- outcome [6]: inactive
- outcome [7]: inactive
- outcome [8]: inactive
- outcome [9]: inactive
- outcome [10]: inactive
- outcome [11]: inactive
- outcome [12]: inactive
- outcome [13]: inactive
- outcome [14]: inactive
- outcome [15]: inactive
- outcome [16]: inactive
- outcome [17]: inactive
- outcome [18]: inactive
- outcome [19]: inactive
- outcome [20]: inactive

Structure (SMILES): COc1c2occc2cc2ccc(=O)oc12
- AC50 [1]: 63.8 µM (active)
- AC50 [2]: 59.2 µM (active)
- outcome [3]: inactive
- outcome [4]: inactive
- outcome [5]: inactive
- outcome [6]: inactive
- outcome [7]: inactive
- outcome [8]: inactive
- outcome [9]: inactive
- outcome [10]: inactive
- outcome [11]: inactive
- outcome [12]: inactive
- outcome [13]: inactive
- outcome [14]: inactive
- outcome [15]: inactive
- outcome [16]: inactive
- outcome [17]: inactive
- outcome [18]: inactive
- outcome [19]: inactive
- outcome [20]: inactive
